Laboratory results reported in PubChem BioAssay AID1159580 (chemical genetic matrix, 2015).
Where “and” joins values, the source holds several entries; their conditions need not be identical. Equal values may be shown once. About 2,000 (36%) of roughly 5,500 compounds were called active. Roughly 18% stayed inconclusive and do not appear here. No stated cut-off is given here; in the data, active means normalized growth mostly below about 0.91 (no sharp cut-off); inconclusive means no clear call, values can overlap the other calls; inactive means mostly above about 0.92. Some of the results follow.

Assay: chemical genetic growth profiling, strain panel (AID 1159580);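 further: tested at 20 µM; growth read once vehicle control cultures reached saturation at 30 °C; 1 = growth at the plate median or of vehicle wells; lower values mean less growth of the strain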
Settings: S. cerevisiae deletion strains, growth OD

Measured: normalized growth

CC1(C)S[C@@H]2[C@H](NC(=O)C(C(=O)O)c3ccccc3)C(=O)N2[C@H]1C(=O)O (stereo partly drawn)
inactive: locus YAL021C, strain ccr4, hits give low values 0.979 | locus YAL026C, strain drs2, hits give low values 0.979 | locus YAL030W, strain snc1, hits give low values 0.985 | locus YBL061C, strain skt5, hits give low values 0.959 | locus YBR009C, strain hhf1, hits give low values 0.934 | locus YBR021W, strain FUR4, hits give low values 0.998 | locus YBR023C, strain chs3, hits give low values 0.966 | locus YBR171W, strain sec66, hits give low values 0.948 | locus YBR229C, strain ROT2, hits give low values 0.987 | locus YBR231C, strain swc5, hits give low values 1 | locus YBR279W, strain paf1, hits give low values 0.985 | locus YCL011C, strain gbp2, hits give low values 0.933 | locus YCL016C, strain dcc1, hits give low values 0.938 | locus YCL029C, strain bik1, hits give low values 0.99 | locus YCL061C, strain MRC1, hits give low values 0.976 | locus YCL069W, strain vba3, hits give low values 0.985 | locus YCR088W, strain abp1, hits give low values 0.996 | locus YDL005C, strain med2, hits give low values 0.999 | locus YDL035C, strain GPR1, hits give low values 1.02 | locus YDL040C, strain nat1, hits give low values 0.997 | locus YDL074C, strain BRE1, hits give low values 0.995 | locus YDL101C, strain DUN1, hits give low values 0.982 | locus YDL134C, strain PPH21, hits give low values 0.999 | locus YDL185W, strain tfp1, hits give low values 0.982 | locus YDL192W, strain arf1, hits give low values 0.98 | locus YDR001C, strain nth1, hits give low values 0.98 | locus YDR069C, strain doa4, hits give low values 0.978 | locus YDR101C, strain arx1, hits give low values 0.994 | locus YDR137W, strain rgp1, hits give low values 0.944 | locus YDR159W, strain sac3, hits give low values 1.01 | locus YDR162C, strain NBP2, hits give low values 1.01 | locus YDR195W, strain ref2 0.987 | locus YDR297W, strain sur2, hits give low values 0.969 | locus YDR318W, strain mcm21, hits give low values 0.99 | locus YDR334W, strain swr1, hits give low values 0.926 | locus YDR335W, strain msn5, hits give low values 0.978 | locus YDR388W, hits give low values 0.995 | locus YDR392W, strain spt3, hits give low values 0.895 | locus YDR502C, strain sam2, hits give low values 0.995 | locus YEL003W, strain gim4, hits give low values 0.99 | locus YEL037C, strain rad23, hits give low values 0.977 | locus YEL061C, strain CIN8 (second series), hits give low values 0.989 | locus YEL061C, strain CIN8, hits give low values 1 | locus YER015W, strain faa2, hits give low values 0.986 | locus YER016W, strain bim1, hits give low values 0.962 | locus YER110C, hits give low values 0.979 | locus YER111C, strain swi4, hits give low values 0.979 | locus YER155C, strain BEM2 (second series), hits give low values 1.03 | locus YER155C, strain BEM2, hits give low values 0.991 | locus YER167W, strain BCK2, hits give low values 0.993 | locus YFR010W, strain ubp6, hits give low values 0.962 | locus YGL078C, strain dbp3, hits give low values 0.993 | locus YGL086W, strain mad1, hits give low values 0.989 | locus YGL167C, strain pmr1, hits give low values 0.96 | locus YGL173C, strain kem1, hits give low values 0.96 | locus YGL227W, strain vid30, hits give low values 0.985 | locus YGL240W, strain doc1, hits give low values 1.01 | locus YGL248W, strain PDE1, hits give low values 0.982 | locus YGL253W, strain hxk2, hits give low values 0.982 | locus YGR135W, strain pre9, hits give low values 0.988 | locus YGR252W, strain gcn5, hits give low values 0.981 | locus YHR013C, strain ard1, hits give low values 0.949 | locus YHR027C, strain rpn1, hits give low values 0.945 | locus YHR030C, strain SLT2, hits give low values 0.991 and 1.01 | locus YHR079C, strain IRE1 (second series), hits give low values 0.989 | locus YHR079C, strain IRE1, hits give low values 1.02 | locus YHR094C, strain hxt1, hits give low values 0.984 | locus YHR129C, strain ARP1, hits give low values 0.99 | locus YHR142W, strain chs7, hits give low values 0.934 | locus YHR200W, strain rpn10, hits give low values 0.985 | locus YIL066C, strain RNR3, hits give low values 1.01 | locus YIL073C, strain SPO22, hits give low values 1.03 | locus YIL125W, strain kgd1, hits give low values 0.984 | locus YIR030C, strain dcg1, hits give low values 0.987 | locus YJL092W, strain hpr5, hits give low values 0.968 | locus YJL095W, strain BCK1 (second series), hits give low values 0.975 | locus YJL095W, strain BCK1, hits give low values 0.978 and 1 | locus YJL115W, strain asf1, hits give low values 0.952 | locus YJL129C, strain trk1, hits give low values 0.944 | locus YJL134W, strain LCB3, hits give low values 0.992 | locus YJL154C, strain vps35, hits give low values 0.982 | locus YJL164C, strain tpk1, hits give low values 0.962 | locus YJL166W, strain qcr8, hits give low values 0.977 | locus YJL168C, strain set2, hits give low values 0.984 | locus YJL187C, strain SWE1 (second series), hits give low values 0.988 | locus YJL187C, strain SWE1, hits give low values 0.979 | locus YJR043C, strain POL32, hits give low values 1.01 | locus YJR066W, strain TOR1, hits give low values 0.992
